Consider 20 molecules from PubChem BioAssay.

As usually defined, the inhibition is the drop in the measured response relative to a control, in per cent.

The nature of assay [1]: antimalarial activity against Dd2 strain (AID 2302;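 active = growth inhibition above 50% at the single 2 µM test dose, taken to imply half-maximal potency below 2 µM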;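 note: 0% = DMSO untreated growth and 100% = chloroquine plus artemisinin killed control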). The note with it: P. falciparum Dd2 in RBCs, LDH growth readout, 72 h; at 2 µM; active compounds read high.
Assay [2] in a line: human hepatoma cell viability loss – ATP luminescence, cytotoxicity control for P. falciparum antimalarial project, primary screen (AID 2303;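 active = inhibition above 50%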;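 note: 0% = DMSO wells and 100% = digitonin-killed cells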). The note with it: HepG2 viability, 24-48 h, at 10 µM, active compounds read high.
Assay [3] addresses L-lactate dehydrogenase (Plasmodium falciparum (isolate CDC / Honduras)) (UniProt Q27743). Briefly: PfLDH activity inhibition – cell lysate, 3D7 strain, counter-screen for P. falciparum growth inhibition project (AID 2304).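 Note: 0% = vehicle and 100% = reference inhibitor.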 The note with it: P. falciparum 3D7 crude extract, LDH APAD/NBT absorbance; at 2 µM; active compounds read high. On the technique in general: Counterscreens check selectivity or assay interference.

Assay [4] in a line: inhibition of 3D7 malaria parasite growth – strain 3D7 (AID 2306).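 Note: 0% = DMSO wells and 100% = chloroquine plus artemisinin control wells.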 The note with it: P. falciparum 3D7 erythrocytic growth, LDH absorbance, 72 h; at 2 µM; active compounds read high.
Assay [5] has as its target Calcium-dependent protein kinase 1 (Plasmodium falciparum (isolate 3D7)) (UniProt P62344). Briefly: PfCDPK1 kinase inhibitors, biochemical, TCAMS library (AID 1159585; cut-off not given, nearly all actives have IC50 up to about 0.98 µM;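 note: inhibitors leave more ATP so luminescence rises with inhibition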). The settings on record: recombinant PfCDPK1, Kinase-Glo ATP depletion luminescence. Background: Kinase-Glo measures the ATP left after a reaction by luminescence.
Assay [6] has as its target Plasmodium falciparum protein kinase 6 (PK6, PF3D7_1337100) (UniProt Q8IDW1). Briefly: PfPK6 kinase inhibitors, biochemical, TCAMS library (AID 1159586). The settings on record: recombinant PfPK6, Kinase-Glo ATP depletion luminescence.
For assay [7], the target named is Protein kinase 7 (PK7), Plasmodium falciparum 3D7 (PF3D7_0213400) (UniProt Q7YTF7). The experiment in a line: inhibition of Plasmodium PK7 catalytic activity – biochemical, TCAMS antimalarial set, Kinase-Glo luminescence (AID 1159587). The settings on record: recombinant PfPK7, Kinase-Glo ATP depletion luminescence.
Chain of Protein kinase 7 (PK7), Plasmodium falciparum 3D7 (PF3D7_0213400) (Q7YTF7 1-343): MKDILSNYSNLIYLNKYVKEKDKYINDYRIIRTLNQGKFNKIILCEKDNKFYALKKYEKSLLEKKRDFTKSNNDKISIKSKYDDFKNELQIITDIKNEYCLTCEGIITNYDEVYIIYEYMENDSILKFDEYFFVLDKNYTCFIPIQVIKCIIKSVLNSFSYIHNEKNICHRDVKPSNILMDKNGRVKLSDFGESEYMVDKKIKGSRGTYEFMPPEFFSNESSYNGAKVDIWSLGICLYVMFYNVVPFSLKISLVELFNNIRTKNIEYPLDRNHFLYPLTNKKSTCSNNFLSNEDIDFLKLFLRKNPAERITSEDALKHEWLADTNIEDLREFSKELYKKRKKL
Assay [8] addresses Calcium-dependent protein kinase 4 (Plasmodium falciparum (isolate 3D7)) (UniProt Q8IBS5). Briefly: PfCDPK4 kinase inhibitors, biochemical, TCAMS library (AID 1159588; cut-off not given, nearly all actives have IC50 up to about 0.91 µM). The settings on record: recombinant PfCDPK4, Kinase-Glo ATP depletion luminescence.

A number with no mark means an inactive call. For some of these results: Entries with a potency or affinity are not part of this list. The source made the active and inactive calls. Unless noted, the rule behind the calls is not given here.

Chain of Plasmodium falciparum protein kinase 6 (PK6, PF3D7_1337100) (Q8IDW1 1-305): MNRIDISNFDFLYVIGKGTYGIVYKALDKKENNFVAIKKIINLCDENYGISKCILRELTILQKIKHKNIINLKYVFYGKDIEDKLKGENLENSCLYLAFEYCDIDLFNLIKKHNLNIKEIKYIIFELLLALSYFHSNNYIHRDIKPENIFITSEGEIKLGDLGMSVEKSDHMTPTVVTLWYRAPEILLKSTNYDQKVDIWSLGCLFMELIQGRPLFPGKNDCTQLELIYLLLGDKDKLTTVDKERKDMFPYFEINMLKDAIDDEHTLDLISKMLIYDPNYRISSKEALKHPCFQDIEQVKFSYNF
Chain of Calcium-dependent protein kinase 1 (Plasmodium falciparum (isolate 3D7)) (P62344 whole entry, looked up): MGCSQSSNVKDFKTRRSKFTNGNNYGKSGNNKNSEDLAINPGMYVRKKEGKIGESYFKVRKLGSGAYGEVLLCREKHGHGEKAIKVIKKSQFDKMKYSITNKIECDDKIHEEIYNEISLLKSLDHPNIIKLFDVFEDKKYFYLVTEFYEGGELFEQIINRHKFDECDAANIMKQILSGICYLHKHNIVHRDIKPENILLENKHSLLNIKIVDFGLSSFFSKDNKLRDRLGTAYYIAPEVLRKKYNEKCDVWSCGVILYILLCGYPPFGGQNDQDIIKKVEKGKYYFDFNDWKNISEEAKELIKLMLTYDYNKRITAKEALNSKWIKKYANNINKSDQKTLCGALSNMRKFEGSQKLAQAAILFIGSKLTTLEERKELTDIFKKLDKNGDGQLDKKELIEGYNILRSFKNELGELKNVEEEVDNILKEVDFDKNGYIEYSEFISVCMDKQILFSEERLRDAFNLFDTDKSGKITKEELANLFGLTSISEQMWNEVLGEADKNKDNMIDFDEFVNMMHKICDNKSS
Chain of Calcium-dependent protein kinase 4 (Plasmodium falciparum (isolate 3D7)) (Q8IBS5 whole entry, looked up): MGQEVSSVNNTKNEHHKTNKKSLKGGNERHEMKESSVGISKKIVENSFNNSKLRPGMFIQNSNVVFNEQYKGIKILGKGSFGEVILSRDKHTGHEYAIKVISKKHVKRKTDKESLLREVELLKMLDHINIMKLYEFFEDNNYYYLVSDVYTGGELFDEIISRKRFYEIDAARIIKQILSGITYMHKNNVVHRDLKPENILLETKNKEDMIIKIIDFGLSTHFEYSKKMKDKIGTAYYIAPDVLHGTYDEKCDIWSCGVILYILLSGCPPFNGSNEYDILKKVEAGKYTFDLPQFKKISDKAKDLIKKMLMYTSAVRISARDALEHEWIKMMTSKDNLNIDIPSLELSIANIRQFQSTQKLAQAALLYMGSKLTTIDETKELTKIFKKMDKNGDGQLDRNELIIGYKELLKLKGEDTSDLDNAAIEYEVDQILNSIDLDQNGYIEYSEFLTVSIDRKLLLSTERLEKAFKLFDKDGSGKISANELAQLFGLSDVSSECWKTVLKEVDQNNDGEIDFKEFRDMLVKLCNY
Chain of L-lactate dehydrogenase (Plasmodium falciparum (isolate CDC / Honduras)) (Q27743 whole entry, looked up): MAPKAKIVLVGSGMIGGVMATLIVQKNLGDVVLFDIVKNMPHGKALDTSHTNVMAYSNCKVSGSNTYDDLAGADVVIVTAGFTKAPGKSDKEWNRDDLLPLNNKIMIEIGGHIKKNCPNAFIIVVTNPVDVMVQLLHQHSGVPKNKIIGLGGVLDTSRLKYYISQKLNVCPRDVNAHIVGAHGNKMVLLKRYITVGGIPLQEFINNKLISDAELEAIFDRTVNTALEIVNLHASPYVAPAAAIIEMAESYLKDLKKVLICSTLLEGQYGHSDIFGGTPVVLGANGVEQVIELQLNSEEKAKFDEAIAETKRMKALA

For `Cc1nc2nc(N)nc(N)c2c(C)c1Cc1ccc(C(F)(F)F)cc1`, the growth inhibition was 22% in assay [1] and 96% (active) in assay [4]. Also, the inhibition in assay [2] is 57% (active); in assay [3], -2%. Also, the outcome in assay [5], in assay [6], in assay [7] and in assay [8] was inactive.
As to `O=C(CCc1cccnc1)Nc1cccc(-c2ccc(-c3nc4ccc(C(F)(F)F)cc4[nH]3)s2)c1`, the growth inhibition in assay [1] is 13%; in assay [4], 89% (active). For the same molecule, the figures for the inhibition in assay [2] and in assay [3] were 35% and 2%, respectively. Besides, the result in assay [5], in assay [6], in assay [7] and in assay [8] was inactive.
Consider `Cc1ccc(Nc2nccc(Nc3ccc4c(C)[nH]nc4c3)n2)cc1F`, for which the results for the growth inhibition in assay [1] and in assay [4] were 1% and 95% (active), respectively. Moreover, the inhibition is 6% in assay [2] and 4% in assay [3]. In addition, the outcome in assay [5], in assay [6], in assay [7] and in assay [8] was inactive.
`COc1ccc(COc2cc(NCCCN)nc3ccccc23)cc1`: the figures for the growth inhibition in assay [1] and in assay [4] were 5% and 101% (active), respectively. Also, the inhibition was 3% in assay [2] and -4% in assay [3]. Moreover, the outcome in assay [5], in assay [6], in assay [7] and in assay [8] was inactive.
`O=C(NCC1CCC(C(=O)NCCN2CCCCC2)CC1)c1ccc(O)c(-c2ccc(Cl)c(Cl)c2)c1` (stereo not given): the growth inhibition is 22% in assay [1] and 91% (active) in assay [4]. In addition, the values for the inhibition in assay [2] and in assay [3] were -5% and -1%, respectively. For the same molecule, the result in assay [5], in assay [6], in assay [7] and in assay [8] was inactive.
For `CC(=O)Nc1ncc(C(=O)Nc2cccc(-c3ccc(-c4nc5ccc(F)cc5[nH]4)cc3)c2)s1`, the growth inhibition in assay [1] was 78% (active); in assay [4], 94% (active). Also, the values for the inhibition in assay [2] and in assay [3] were 18% and 4%, respectively. For the same molecule, the outcome in assay [5], in assay [6], in assay [7] and in assay [8] was inactive.
In the case of `COc1ccc2nccc([C@@H](O)CN3CCC(NCCOc4cccc(F)c4F)CC3)c2c1`, the growth inhibition was 85% (active) in assay [1] and 102% (active) in assay [4]. The inhibition is 9% in assay [2] and 3% in assay [3]. Besides, the result in assay [5], in assay [6], in assay [7] and in assay [8] was inactive.
`C#CCCC(=O)Nc1cccc(-c2cccc(-c3nc4ccc(C(F)(F)F)cc4[nH]3)c2)c1`: the growth inhibition in assay [1] is 45%; in assay [4], 90% (active). Further, the inhibition in assay [2] is 14%; in assay [3], -4%. The result in assay [5], in assay [6], in assay [7] and in assay [8] was inactive.
Take `Cn1c(=O)c2nc(-c3ccc(Cl)cc3)nnc2n(CCCC#N)c1=O`: the growth inhibition is 98% (active) in assay [1] and 99% (active) in assay [4]. Besides, the inhibition in assay [2] and in assay [3] was 6% in each case. Moreover, the result in assay [5], in assay [6], in assay [7] and in assay [8] was inactive.
For `CCCCCn1c(Sc2ccc(C#N)c([N+](=O)[O-])c2)nnc1-c1cccs1`, the growth inhibition in assay [1] is 38%; in assay [4] it was 91% (active). The inhibition was 19% in assay [2] and -1% in assay [3]. In addition, the outcome in assay [5], in assay [6], in assay [7] and in assay [8] was inactive.
For the molecule `C#CCOc1ccc2ccccc2c1CNCCCCCCNCc1c(OCC#C)ccc2ccccc12`, the growth inhibition in assay [1] is 98% (active); in assay [4], 100% (active). Also, the values for the inhibition in assay [2] and in assay [3] were 100% (active) and -3%, respectively. Further, the result in assay [5], in assay [6], in assay [7] and in assay [8] was inactive.
`CC(ON1C(N)=NC(N)=NC1(C)C)c1ccccc1` (stereo not given): the growth inhibition is 58% (active) in assay [1] and 96% (active) in assay [4]. Further, the inhibition in assay [2] is 65% (active); in assay [3], 0%. For the same molecule, the result in assay [5], in assay [6], in assay [7] and in assay [8] was inactive.
Turning to `O=[N+]([O-])c1ccc2ncnc(Nc3ccc(F)c(Cl)c3)c2c1`, the growth inhibition in assay [1] was 65% (active); in assay [4], 100% (active). Besides, the inhibition was -1% in assay [2] and 0% in assay [3]. For the same molecule, the outcome in assay [5], in assay [6], in assay [7] and in assay [8] was inactive.
With `CC(C)C[C@H](NC(=O)c1cc2ccccc2s1)C(=O)N[C@H]1CCN(Cc2ccc(OCCN3CCNCC3)c3ccccc23)C1`, the growth inhibition was 96% (active) in assay [1] and 101% (active) in assay [4]. Moreover, the inhibition in assay [2] was 43%; in assay [3], 3%. For the same molecule, the result in assay [5], in assay [6], in assay [7] and in assay [8] was inactive.
In the case of `Cc1c(Cl)cccc1S(=O)(=O)Nc1cccc(CCN2CCC(N3CCCCC3)CC2)c1`, the growth inhibition in assay [1] is 82% (active); in assay [4], 101% (active). For the same molecule, the inhibition in assay [2] is 38%; in assay [3], -1%. Besides, the outcome in assay [5], in assay [6], in assay [7] and in assay [8] was inactive.
Take `NC(=O)c1ccc(-n2cnc3cc(F)ccc32)cc1OCc1ccccc1C(F)(F)F` (tested in a mixture with another compound): the growth inhibition in assay [1] is 93% (active); in assay [4], 97% (active). The inhibition in assay [2] was 55% (active); in assay [3] it was 3%. The result in assay [5], in assay [6], in assay [7] and in assay [8] was inactive.
Take `CC(C)(C)c1cc(C(=O)N2CCN(c3ccc(C(F)(F)F)cn3)CC2)n(Cc2ccc(F)cc2)n1`: the growth inhibition in assay [1] is 26%; in assay [4], 88% (active). Besides, the inhibition was 4% in assay [2] and -1% in assay [3]. The result in assay [5], in assay [6], in assay [7] and in assay [8] was inactive.
In the case of `COc1ccc(OC)c2c1CCN(C)C2Cc1cccc2ccccc12` (stereo not given), the growth inhibition in assay [1] is 79% (active); in assay [4] it was 91% (active). Also, the results for the inhibition in assay [2] and in assay [3] were 13% and 7%, respectively. Moreover, the result in assay [5], in assay [6], in assay [7] and in assay [8] was inactive.
In the case of `C(=N\Nc1nccc2sc(-c3cccnc3)cc12)/c1ccncc1`, the growth inhibition in assay [1] was 94% (active); in assay [4] it was 101% (active). Moreover, the results for the inhibition in assay [2] and in assay [3] were 65% (active) and 7%, respectively. The result in assay [5], in assay [6], in assay [7] and in assay [8] was inactive.
Consider `CCCCCCOc1ccc(N2C(N)=NC(N)=NC2(C)C)cc1`, for which the growth inhibition in assay [1] was 0%; in assay [4] it was 98% (active). Besides, the results for the inhibition in assay [2] and in assay [3] were 5% and 7%, respectively. The result in assay [5], in assay [6], in assay [7] and in assay [8] was inactive.
